FEN1 inh-1 – human FEN1 inhibition; Potency, µM (doses to about 114 µM), hits mostly inhibitors; 0.35% of 390,000 active; P39748; Recombinant FEN1 flap cleavage, fluorescence, 15 min; AID 588795; further: nearly all actives have a fitted effect of over 65% in size
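Recombinant FEN1 (10 nM) was preincubated with pin-transferred compounds for 15 min at room temperature, then flap DNA substrate (50 nM final) was added. Plates were read at 0 and 15 min, and normalized concentration–response data were fitted to a four-parameter Hill equation.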
POLI inh – blocks human DNA polymerase iota activity; Q9UNA4; Pol iota fluorescent replication assay, 10 min; Potency, µM (doses to about 115 µM), usual class: inhibitors; 1% of 390,000 active; AID 588590
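Pol iota at 10 nM preincubated 15 min with compounds at room temperature; reaction started with fluorescent substrate, 50 nM final. Fluorescence read kinetically at 0 and 10 min; buffer-only wells as negative control.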
Pol beta inh – blocks human DNA polymerase beta activity. P06746. Pol beta primer extension/strand displacement, fluorescence kinetic. Potency, µM (highest dose often 114 µM), hits mostly inhibitors. 1.3% of 340,000 active
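Enzyme-only controls used 10 nM Pol beta; buffer lacking enzyme served as negative control. Compound preincubated 15 min, then 50 nM substrate added; 0 and 10 min reads at room temperature.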
Pol eta inh-1 – inhibitors of human DNA polymerase eta; Q9Y253; Potency, µM (series often up to 114 µM), most hits filed as inhibitors; recombinant Pol eta, fluorescent DNA replication assay; 1.2% of 390,000 active; AID 588591
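Pol eta at 10 nM preincubated with compounds 15 min at room temperature; reaction started with fluorescent substrate (50 nM final) and read kinetically at 0 and 10 min.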
WRN helicase inh-1 – blocks human WRN helicase. Q14191. Potency, µM (series often up to 114 µM), usual class: inhibitors. 0.46% of 360,000 active. WRN helicase unwinding, fluorescent forked duplex, kinetic. AID 651768; further: nearly all actives have a fitted effect of over 55% in size
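Kinetic red-fluorescence monitoring (525/598 nm) tracks WRN helicase activity after 100 nM fluorophore-quencher forked duplex and 2 mM ATP are added to 20 nM enzyme pretreated 15 min at room temperature with compound.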
Pol kappa inh-1 – DNA polymerase kappa (human) inhibition; purified Pol kappa, fluorescent DNA synthesis assay, 10 min; Potency, µM (highest dose often 107 µM), most hits filed as inhibitors; 0.53% of 400,000 active; AID 588579
Target sequence (Q9UBT6 whole entry, looked up): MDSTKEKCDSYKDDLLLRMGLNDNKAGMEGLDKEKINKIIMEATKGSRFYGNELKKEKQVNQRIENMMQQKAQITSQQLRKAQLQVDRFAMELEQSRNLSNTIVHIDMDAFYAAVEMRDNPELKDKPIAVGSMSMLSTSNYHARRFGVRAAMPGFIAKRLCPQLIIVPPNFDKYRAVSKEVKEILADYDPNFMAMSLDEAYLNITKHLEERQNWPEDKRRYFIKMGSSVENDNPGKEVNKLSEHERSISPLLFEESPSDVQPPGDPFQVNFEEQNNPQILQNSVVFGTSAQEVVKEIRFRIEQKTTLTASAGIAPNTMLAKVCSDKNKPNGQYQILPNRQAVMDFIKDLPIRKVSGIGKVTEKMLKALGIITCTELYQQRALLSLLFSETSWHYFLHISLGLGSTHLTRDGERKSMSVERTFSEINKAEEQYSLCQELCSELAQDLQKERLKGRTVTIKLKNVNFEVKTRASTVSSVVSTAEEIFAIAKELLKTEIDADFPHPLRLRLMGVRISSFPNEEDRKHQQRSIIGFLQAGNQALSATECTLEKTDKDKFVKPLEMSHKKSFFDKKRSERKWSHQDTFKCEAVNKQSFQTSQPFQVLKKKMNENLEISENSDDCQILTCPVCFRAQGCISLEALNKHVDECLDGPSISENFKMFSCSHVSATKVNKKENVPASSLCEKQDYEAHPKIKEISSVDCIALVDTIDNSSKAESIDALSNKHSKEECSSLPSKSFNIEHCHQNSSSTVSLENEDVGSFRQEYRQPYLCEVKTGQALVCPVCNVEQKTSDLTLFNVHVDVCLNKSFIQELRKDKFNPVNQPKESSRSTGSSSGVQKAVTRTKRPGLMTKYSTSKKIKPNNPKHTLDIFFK
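Enzyme at 10 nM met test compounds for 15 min at room temperature. Substrate addition (50 nM final) began the reaction, which was monitored by fluorescence at 0 and 10 min.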
TbPGK inh – blocks T. brucei phosphoglycerate kinase; Potency, µM (titrated, usually from 57.5 µM), actives largely listed as inhibitors; TbPGK coupled GAPDH assay, Kinase-Glo luminescence; 79% of 500 active; shares compounds with Pol kappa inh-1; further: nearly all actives have a fitted effect of over 65% in size
POLI cherry-pick – Confirm cherry-picked inhibitors of human polymerase iota; shares compounds with Pol kappa inh-1; Pol iota primer extension, TAMRA/BHQ fluorescence; Potency, µM, most hits filed as inhibitors; 77% of 1,500 active; AID 720496
Pol kappa inh-2 – Pol kappa (human) inhibition, cherry-pick confirmation; 76% of 920 active; AID 720501; purified Pol-kappa, fluorescent strand-displacement substrate; Potency, µM, usual class: inhibitors; shares compounds with Pol eta inh-1
Pol eta inh-2 – Pol eta (human) inhibition, cherry-pick confirmation. shares compounds with Pol eta inh-1. Pol eta primer extension, TAMRA/BHQ fluorescence, 10 min. Potency, µM, usual class: inhibitors. 64% of 2,600 active
FEN1 inh-2 – confirmation of human FEN1 inhibitors | FEN1 flap cleavage, TAMRA/BHQ2 fluorogenic DNA substrate | shares compounds with FEN1 inh-1 | 79% of 880 active | AID 720498 | Potency, µM, actives largely listed as inhibitors; further: nearly all actives have a fitted effect of over 60% in size
WRN helicase inh-2 – WRN helicase inhibition, cherry-pick retest; shares compounds with WRN helicase inh-1; WRN helicase DNA unwinding, fluorescence kinetic; Potency, µM (series often up to 57.1 µM), most hits filed as inhibitors; 63% of 610 active; further: nearly all actives have a fitted effect of over 65% in size
TO displacement – counter-screen for WRN helicase inhibitors: DNA binding; shares compounds with WRN helicase inh-1; thiazole orange DNA binding displacement, fluorescence; Potency, µM (titrated, usually from 57.1 µM), actives largely listed as inhibitors; 10% of 610 active;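 further: drop in dye fluorescence marks compound binding to DNA; nearly all actives have a fitted effect of over 60% in size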
BLM counter – BLM helicase inhibition, WRN selectivity check | shares compounds with WRN helicase inh-1 | Recombinant BLM helicase DNA unwinding, red fluorescence | Potency, µM (highest dose often 57.1 µM), most hits filed as inhibitors | 60% of 610 active | AID 720503; further: nearly all actives have a fitted effect of over 60% in size
A number is an active result; - = inactive; ? = inconclusive; . = no result given; [ ] = dose if it differs, or a comment. Rows were chosen to be rich in hits. Some 2.4% of all compounds tested hit in one or more screens of this group. The call rests on the fitted dose curve; in most records, active means well fitted curve in the direction sought with a large enough effect; inconclusive means small, poorly fitted or top-dose-only effect, or another doubt; inactive means no such curve, though single readings can be large; an effect the other way counts as inactive or inconclusive.

SMILES | FEN1 inh-1 | POLI inh | Pol beta inh | Pol eta inh-1 | WRN helicase inh-1 | Pol kappa inh-1 | Pol eta inh-2 | others
O=C(Cc1cccs1)N/N=C\c1ccc([N+](=O)[O-])s1 | ? | - | - | - | - | - | .
O=C1c2cccc(NCCCNCCO)c2C(=O)c2cccc(NCCCNCCO)c21 | 3.5µM | 45µM | . | 4.5µM | 10µM | 32µM | 38 | POLI cherry-pick=19;Pol kappa inh-2=17;FEN1 inh-2=4.3;WRN helicase inh-2=1.1µM;TO displacement=0.86µM;BLM counter=1.7µM
COc1cc(-c2nnc(SCc3cc(=O)oc4cc(O)c(O)cc34)o2)cc(OC)c1OC | 40µM | 1.1µM | 0.89µM | 0.71µM | 10µM | 1.1µM | 1.1 | TbPGK inh=0.92µM;POLI cherry-pick=2.4;FEN1 inh-2=38;WRN helicase inh-2=2.4µM;TO displacement=19µM;BLM counter=0.96µM
COc1ccc(N(C)C(=O)c2nc(-c3cccc(F)c3)n3c2CCCCC3)c(OC)c1 | - | - | - | - | . | - | .
O=C(CCN1C(=O)/C(=C/C=C/c2ccccc2)SC1=S)Nc1cccnc1 | - | ? | - | 5µM | ? | - | . | POLI cherry-pick=9.5;WRN helicase inh-2=?;TO displacement=-;BLM counter=?
Cc1ccc(C)c(Cn2c(=O)n(CCCCC(=O)NCc3ccccc3Cl)c(=O)c3ccccc32)c1 | - | - | - | - | . | - | .
O=C1CC(=O)N(Cc2ccco2)C(=O)N1 | 28µM | 3.2µM | 8.9µM | 3.5µM | 25µM | 8.9µM | 5.4 | TbPGK inh=0.92µM;POLI cherry-pick=3.4;FEN1 inh-2=24;WRN helicase inh-2=7.6µM;TO displacement=-;BLM counter=4.3µM
Cc1nnc(SCc2ccccc2Cl)c2cc3sccc3n12 | - | - | ? | - | . | - | .
COCCN(C(=O)c1cc2c(s1)CCC2)c1c(N)n(CC(C)C)c(=O)[nH]c1=O | - | 20µM | . | 8.9µM | 45µM | 45µM | 48 | POLI cherry-pick=21;Pol kappa inh-2=19
COc1cc2nc(NC3CCN(Cc4ccccc4)CC3)nc(N3CCCN(C)CC3)c2cc1OC | ? | - | . | . | . | - | .
CN1/C(=C\C=C2/C(=O)Oc3ccccc3C2=O)C(C)(C)c2ccccc21 | 35µM | - | 45µM | 89µM | 27µM | ? | 54 | POLI cherry-pick=75;Pol kappa inh-2=24;FEN1 inh-2=19;WRN helicase inh-2=15µM;BLM counter=-
CN(C)CCOc1ncnc2c1oc1ccccc12 | - | - | - | - | - | - | .
FC(F)(F)C1=Nc2cccc3cccc(c23)N1 | 50.1µM | 1.58µM | . | 2.24µM | ? | 6.31µM | 21.3 | POLI cherry-pick=16.8;Pol kappa inh-2=7.52
O=c1c(-c2ccc([N+](=O)[O-])cc2)coc2c(O)c(O)ccc12 | ? | 8.9µM | ? | 3.2µM | 22µM | 7.1µM | 8.5 | TbPGK inh=2.6µM;WRN helicase inh-2=4.8µM;TO displacement=-;BLM counter=4.3µM
O=C(O)c1ccccc1NS(=O)(=O)c1ccc(N/N=C/c2ccc(O)c(O)c2)c([N+](=O)[O-])c1 | 28.2µM | 7.94µM | . | 2.51µM | 11.2µM | 31.6µM | 30.1 | TbPGK inh=10.3µM;POLI cherry-pick=26.7;Pol kappa inh-2=16.8;FEN1 inh-2=47.8
C[C@H](CO)N1C[C@H](C)[C@@H](CN(C)S(=O)(=O)c2cccc(F)c2)Oc2ncc(Br)cc2C1=O | . | . | . | - | - | . | .
NS(=O)(=O)c1ccc(-c2ccc(/C=C3\C(=O)Nc4cc(Cl)ccc43)o2)cc1 | - | ? | ? | ? | - | - | .
CCOc1ccc2c(ccc(/C=C/c3cc(C)c4cccnc4c3O)[n+]2C)c1 | 8.91µM | ? | . | 20µM | 10µM | ? | 21.3 | POLI cherry-pick=18.9;Pol kappa inh-2=18.9;FEN1 inh-2=12
Cc1ccc(CN2CCC(CNC(=O)Nc3cccc(Cl)c3C)C2)cc1 (configuration not stated) | - | - | - | - | . | - | .
COc1cc(/C=C2\SC(=S)N(Nc3ncc(C(F)(F)F)cc3Cl)C2=O)ccc1O | ? | 14µM | 14µM | ? | 32µM | - | . | Pol kappa inh-2=?;WRN helicase inh-2=7.6µM;TO displacement=-;BLM counter=6.1µM
O=C(O)CN1C(=O)/C(=C\C(Br)=C\c2ccccc2)SC1=S | ? | ? | ? | 8.9µM | ? | ? | 24 | WRN helicase inh-2=22µM;TO displacement=-;BLM counter=22µM
Cc1cc2c(cc1C)N(C(=O)CCl)CCN2C(=O)CCl | - | - | . | ? | - | - | .
O=C(O)c1cn(C2CC2)c2cc(N3CCN(S(=O)(=O)c4ccc5c(c4)OCCO5)CC3)c(F)cc2c1=O | ? | - | - | 79µM | 79µM | - | . | POLI cherry-pick=27;FEN1 inh-2=43
CCCNC(=O)CSc1cn(CC(=O)N2CCCCCC2)c2ccccc12 | - | - | - | - | . | - | .
O=C(O)c1ccc(-n2cccc2/C=C2/SC(=O)N(CC(=O)N3CCCC3)C2=O)cc1 | 40µM | 3.5µM | 2µM | 1.8µM | 20µM | 7.1µM | 6.7 | TbPGK inh=5.8µM;POLI cherry-pick=5.3;WRN helicase inh-2=6.8µM;TO displacement=-;BLM counter=3µM
SMILES | FEN1 inh-1 | POLI inh | Pol beta inh | Pol eta inh-1 | WRN helicase inh-1 | Pol kappa inh-1 | Pol eta inh-2 | others
COc1ccc(/C=N/Nc2ncc(Br)cn2)c(OC)c1 | ? | - | 4.5µM | 28µM | ? | - | . | POLI cherry-pick=42;Pol kappa inh-2=15
COc1cccc(/C=C/C(=O)OCC(=O)Nc2ccc(Cl)c(S(=O)(=O)N(C)C)c2)c1 | - | - | - | - | - | - | .
N#C/C(=C\c1ccc(OCc2ccccc2)cc1)C(=O)Nc1ccc(C(=O)O)cc1 | - | ? | - | - | - | - | .
COc1ccc(OC)c(N2C(=O)[C@@H]3C(c4ccccc4Cl)=NO[C@@H]3C2=O)c1 | 50µM | 3.5µM | - | 1.3µM | 40µM | 20µM | 17 | TbPGK inh=5.8µM;POLI cherry-pick=17;WRN helicase inh-2=22µM;TO displacement=?;BLM counter=17µM
COc1cccc(COC(=O)Nc2ccccc2)c1OC | . | . | . | . | - | . | .
COc1cc(N=Nc2c(O)c3ccccc3[nH]c2=O)c(OC)cc1N=Nc1ccccc1 | - | - | ? | - | - | - | .
Nc1nc(Sc2ccc([N+](=O)[O-])c3nonc23)c2[nH]cnc2n1 | 20µM | 3.2µM | . | ? | 11µM | 18µM | 30 | TbPGK inh=18µM;POLI cherry-pick=21;Pol kappa inh-2=15;FEN1 inh-2=43;WRN helicase inh-2=22µM;TO displacement=43µM;BLM counter=15µM
CCCOC(=O)c1c(NC(=O)C2c3ccccc3Oc3ccccc32)sc2c1CCC(C)C2 (configuration not stated) | - | - | - | - | . | - | .
CCN1c2ccccc2-c2nc(SCC(=O)Nc3cc(C)c(Cl)cc3OC)ncc2S1(=O)=O | - | - | - | - | . | - | .
O=C(CCN1C(=O)/C(=C\c2cccs2)SC1=S)Nc1ccc(C(=O)O)cc1 | ? | ? | - | 56µM | -[11.6 µM] | ? | ? | FEN1 inh-2=67
Cc1ccc(NCN2C(=O)C3C4C=CC(C4)C3C2=O)cc1 (configuration not stated) | - | - | - | - | - | - | .
